Most compounds without a hit are left out; they make up all but 4.1% or so of the library.
EBV LMP1 NFkB – Epstein-Barr LMP1 NF-kappaB reporter inhibition | actives 0.69% (n = 350,000) | LMP1-induced NF-kappaB luciferase reporter cells, luminescence | inhibition, % at 12.5 µM; in the data active = inhibition above about 41%;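 note: 0% = neutral control wells and 100% = reference inhibitor control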
TWEAK-Fn14 inh – TWEAK-Fn14 signaling inhibition; TWEAK-stimulated Fn14 reporter cells, luciferase luminescence, 8 h; inhibition, % at 10 µM; actives 2% (n = 360,000); AID 1159606; in the data active = inhibition above about 50%
TROY signal inh – TROY signaling inhibition; Q293 LMP1-TROYcd NF-kB luciferase reporter, 4 h; inhibition, % at 10 µM; actives 0.98% (n = 360,000); AID 1347056;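 active = compounds whose plate-normalised and pattern-corrected inhibition of the luciferase reporter signal at the single screening dose is 50% or more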
Shn3 3UTR inh – Schnurri-3 reporter inhibition in Clone20 osteoblasts | Clone20 osteoblast Shn3 3'UTR firefly luciferase, 24 h | inhibition, % at 12.5 µM | AID 588674 | actives 0.52% (n = 360,000);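 active = mean inhibition of at least 75% with every replicate also reaching 75%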;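 note: 0% = median of neutral control wells and 100% = pilot-screen positive control compound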
Peg3 promoter – reduces Peg3 promoter-driven luciferase expression in HeLa; actives 1.7% (n = 360,000); inhibition, % at 20 µM; HeLa PEG-Prom luciferase reporter, luminescence, overnight;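 active = inhibition of at least 50% at 20 µM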
MITF TRPM1 inh – inhibitors of MITF-driven TRPM1 promoter in melanoma cells; SK-MEL-5 TRPM1 promoter luciferase, 24 h; inhibition, % at 12.5 µM; actives 0.83% (n = 330,000);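 active = mean inhibition across replicates of 60% or more, whatever share of single replicates reaches that level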
* hit, by the source's call.

How did O=C(Nc1ccccc1)C1C2CCC3C(CCC21)C3(Cl)Cl (stereo unspecified) do in these assays?
EBV LMP1 NFkB: -4; TWEAK-Fn14 inh: 9; TROY signal inh: 38; Shn3 3UTR inh: 0; Peg3 promoter: -163; MITF TRPM1 inh: 5

How did CCOC(=O)c1cc2c(=O)n3cccc(C)c3nc2n(CCOC)c1=NC(C)=O do in these assays?
EBV LMP1 NFkB: -1; TWEAK-Fn14 inh: -36; TROY signal inh: 12; Shn3 3UTR inh: 1; Peg3 promoter: 16; MITF TRPM1 inh: 9

Results for N#CC(C#N)=NNc1ccc2cn[nH]c2c1 ?
TWEAK-Fn14 inh: 92*; TROY signal inh: 62*; Shn3 3UTR inh: -23; Peg3 promoter: 23

How did CN(C)CCCn1c(=O)n(CCc2ccccc2)c(=O)c2c3c(sc21)CCCCC3 do in these assays?
EBV LMP1 NFkB: 3; TWEAK-Fn14 inh: -34; TROY signal inh: -63; Shn3 3UTR inh: 18; Peg3 promoter: 101*; MITF TRPM1 inh: 53

Results for O=C(c1ccc(N2CCOCC2)c([N+](=O)[O-])c1)N1CCN(Cc2ccccc2)CC1 ?
EBV LMP1 NFkB: 6; TWEAK-Fn14 inh: 12; TROY signal inh: 2; Shn3 3UTR inh: 11; Peg3 promoter: 1; MITF TRPM1 inh: -10

Results for O=C(CC1C(=O)NCCN1Cc1ccccc1)NC1CCCCC1 (stereo unspecified) ?
EBV LMP1 NFkB: 4; TWEAK-Fn14 inh: 1; TROY signal inh: 0; Shn3 3UTR inh: 6; Peg3 promoter: 1

What do the screens show for `COc1cc(CNC(=O)Nc2nc(C(N)CCc3ccccc3)cs2)cc(OC)c1OC` (stereo unspecified)?
TWEAK-Fn14 inh: -6; TROY signal inh: -2; Shn3 3UTR inh: -13; Peg3 promoter: 40

How did O=C(Nc1ccnn1C1CCN(Cc2ccccc2OC(F)F)CC1)c1cccc(F)c1 do in these assays?
EBV LMP1 NFkB: 1; TWEAK-Fn14 inh: -2; TROY signal inh: -2; Shn3 3UTR inh: 8; Peg3 promoter: -3; MITF TRPM1 inh: -11

Results for CN(CCCC(=O)Nc1ccccc1)S(=O)(=O)c1ccc(Cl)cc1 ?
EBV LMP1 NFkB: 2; TWEAK-Fn14 inh: -4; TROY signal inh: -8; Shn3 3UTR inh: 9; Peg3 promoter: 7; MITF TRPM1 inh: 9

What do the screens show for `Cc1ccc2nc(C)c3c(c2c1)N(c1ccc(F)cc1)CC3`?
EBV LMP1 NFkB: 13; TWEAK-Fn14 inh: -63; TROY signal inh: -27; Shn3 3UTR inh: 25; Peg3 promoter: 1; MITF TRPM1 inh: -18

What do the screens show for `O=C(NC(NC(=S)Nc1c(Cl)cccc1Cl)C(Cl)(Cl)Cl)c1cccc([N+](=O)[O-])c1` (stereo unspecified)?
EBV LMP1 NFkB: -9; TWEAK-Fn14 inh: 60*; TROY signal inh: 45; Shn3 3UTR inh: 48; Peg3 promoter: 52*; MITF TRPM1 inh: -4

What do the screens show for `CC(C)COc1ccc(C(=O)N(Cc2ccco2)C2CCS(=O)(=O)C2)cc1` (stereo unspecified)?
EBV LMP1 NFkB: 2; TWEAK-Fn14 inh: 73*; Shn3 3UTR inh: 7; Peg3 promoter: 8; MITF TRPM1 inh: -7

Results for CS(=O)(=O)c1ccc(C(=O)OCc2nnc(-c3ccccc3)o2)cc1[N+](=O)[O-] ?
EBV LMP1 NFkB: -5; TWEAK-Fn14 inh: 66*; TROY signal inh: 66*; Shn3 3UTR inh: 7; Peg3 promoter: 109*; MITF TRPM1 inh: 48

Results for CN1CCN(c2ccc(CNC(=O)C3Cc4c(-c5ccccc5)ccnc4O3)cc2)CC1 (stereo unspecified) ?
TWEAK-Fn14 inh: -8; TROY signal inh: -3; Shn3 3UTR inh: 6; Peg3 promoter: -1

How did CN1CCC2(CC1)Nc1nc(SCc3ccc(Cl)cc3)nn1C1=C2CN(C)CC1 do in these assays?
EBV LMP1 NFkB: -27; TWEAK-Fn14 inh: -40; TROY signal inh: -2; Shn3 3UTR inh: -3; Peg3 promoter: 52*; MITF TRPM1 inh: 55

How did Cc1ccc(Cn2ncc(Cl)c(Cl)c2=O)cc1 do in these assays?
EBV LMP1 NFkB: -94; TWEAK-Fn14 inh: 65*; TROY signal inh: 3; Shn3 3UTR inh: 72; Peg3 promoter: 104*; MITF TRPM1 inh: inconclusive

Source: PubChem
